Results on 37 compounds are retold here after PubChem BioAssay (NCI).

The panel holds about 83,000 compounds, 20% with a hit somewhere; the sample as a whole holds those more often.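 Cells were grown in 96-well plates and exposed to the test compound at a single concentration for 48 hours; results are reported as percent growth, with values below 10 considered active.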 Active and inactive are the calls of the source.

This assay relates to HL-60(TB) leukemia. The assay can be described thus: NCI-60 one-dose screen, 48 h (100 = growth as untreated, 0 = no growth, -100 = all killed). The note with it: 10 µM unless noted.
For `O=C(Nc1ccc(CO)cc1)c1ccccc1Nc1ccnc(C(F)(F)F)c1`, the growth was 98.3% (inactive).

Turning to `Oc1ccc(-c2nc3ccc4[nH]ncc4c3c3c2CCCC3)c(F)c1`, the growth is 0.236% (active).

`O=C1C(=O)c2c(nc3ccc(Cl)cn23)-c2ccccc21`: the growth was -79.7% (active).

`O=C1CCCCN1c1ccc(C2=NCCCN2)cc1`: the growth is 70.7% (inactive).

Regarding `COc1ccc(C(=O)C(C#N)c2cc(OC)c(OC)c(OC)c2)cc1` (configuration not stated), the growth was 96% (inactive).

With `O=C/C=C/c1ccc([N+](=O)[O-])cc1`, the growth was 106% (inactive).

In the case of `Cn1cc(-c2nnc(-c3cn(C)c4ncccc34)s2)c2ccccc21`, the growth is 27.8% (inactive).

Regarding `C=C(C)COc1ccc(C(C)(C)C)cc1`, the growth was 104% (inactive).

Consider `COc1ccc(NC(=O)c2ccc3c(c2)nc(-c2ccc(Cl)cc2)n3-c2cc(C(C)(C)C)[nH]n2)cc1`, for which the growth was 96.8% (inactive).

Take `COc1ccc(-c2nc(-c3nc4cc(Cl)c(Cl)cc4[nH]3)c3ccccn23)cc1`: the growth is 99.9% (inactive).

As to `C#CCNC(=O)[C@]1(C)CCC[C@@]2(C)[C@H]1CC=C1C=C(C(C)C)CC[C@@H]12`, the growth was 131% (inactive).

`O=S=Nc1ccc([N+](=O)[O-])cc1`: the growth is 102% (inactive).

Regarding `NC(CCl)=NCCC[C@H](N)C(=O)O`, the growth was 104% (inactive).

Consider `Cc1cc2cc3c(=O)[nH]c(=O)cc-3n(CC(O)C(O)C(O)CO)c2cc1C` (configuration not stated), for which the growth is 102% (inactive).

On to `C=C1C(=O)O[C@H]2[C@H]1CC/C(Cn1cc(CNC(=O)/C=C/c3c[nH]c4ccccc34)nn1)=C\CC[C@@]1(C)O[C@@H]21`, for which the growth was 29.9% (inactive).

In the case of `CC(C)=CCC[C@](C)(O)[C@H]1CC[C@]2(C)[C@@H]1CC[C@@H]1[C@@]3(C)CC/C(=N/O)C(C)(C)[C@@H]3CC[C@]12C`, the growth was 5.25% [100 µM] (active).

Turning to `CC(C)Cc1ccc(C(C)C(=O)NCc2ccc(Cn3c(=O)sn(-c4ccc(Cl)cc4)c3=O)cc2)cc1` (configuration not stated), the growth was 95.8% (inactive).

Consider `C[n+]1c(-c2ccccc2)c2cc(N)ccc2c2ccccc21`, for which the growth is 59.4% (inactive).

Consider `Cc1cccc(NCS(=O)(=O)O)c1`, for which the growth was 103% (inactive).

For the compound `COc1ccc(-c2n[nH]nc2-c2cc3ccccc3s2)cc1O`, the growth was 2.49% (active).

As to `O=C1C(Br)=CC2C1C1C3CCC3C2(Br)C12OCCO2` (configuration not stated), the growth is -6.23% (active).

Turning to `N#Cc1c2c([nH]c(=O)c1C(N)=O)CCCCC2`, the growth is 104% (inactive).

Turning to `Cc1cccc(C(=O)O)n1`, the growth is 78.1% (inactive).

`O=C(Nc1ccc(C(=O)/C=C/c2ccc(N3CCOCC3)cc2)cc1)Nc1ccc([N+](=O)[O-])cc1`: the growth is 70.6% (inactive).

Regarding `Oc1c(-c2cc(C(F)(F)F)[nH]n2)cc(Cl)c(OCc2ccc(Cl)cc2)c1-c1ccc(Cl)c(C(F)(F)F)c1`, the growth is -10.8% (active).

As for `Cc1cc(CSc2ccccc2C(=O)N2CC=C(c3ccccc3)CC2)on1`, the growth was 87.7% (inactive).

With `COc1cc(C2=NN(C(C)=O)C(c3ccc(OC(C)=O)cc3OC(C)=O)O2)c(OC(C)=O)c2ccccc12` (configuration not stated), the growth was -17.9% (active).

For `CC1=NN(c2ccccc2)C(=O)/C1=C\N1CC(=O)NC1=S`, the growth is 103% (inactive).

As to `O=C1c2ccccc2-c2c1c1c(NCCCO)nc3ccccc3c1n2Cc1ccccc1`, the growth was 48.9% (inactive).

As to `COc1cc(/C=C/C(=O)c2ccc(Nc3nc(Nc4ccccc4)nc(Nc4ccc(Cl)cc4)n3)cc2)cc(OC)c1OC`, the growth is 64.5% (inactive).

For `Cc1ccc(C(=O)c2ccc(CC(=O)N/N=C/c3ccccc3O)n2C)cc1`, the growth was 87% (inactive).

Take `CCCC[C@@H](C=O)NC(=O)[C@H](CC(C)C)NC(=O)[C@H](CC(C)C)NC(=O)OCc1ccccc1`: the growth was -30.1% (active).

On to `C=C(C)[C@@H]1CC[C@]2(C(=O)NCCCN)CC[C@]3(C)[C@H](CC[C@@H]4[C@@]5(C)CC[C@H](O)C(C)(C)[C@@H]5CC[C@]43C)[C@@H]12`, for which the growth is 1.25% [100 µM] (active).

`COC(=O)[C@H](C)NC(=O)[C@@H](OC)[C@@H]1Cc2cc3cc(OC4CC(OC5CC(O)C(O)C(C)O5)C(O)C(C)O4)c(C)c(O)c3c(O)c2C(=O)[C@H]1OC1CC(OC2CC(OC3CC(C)(O)C(O)C(C)O3)C(O)C(C)O2)C(O)C(C)O1` (some centres not stated): the growth is 20.8% (inactive).

For `O=C(N=c1oc2ccccc2cc1-c1cc2ccccc2[nH]1)Nc1ccc(Cl)cc1`, the growth was 78.6% (inactive).

Regarding `COc1ccc(-c2nsc3c2NC(=O)CC3c2ccc3c(c2)OCO3)cc1` (configuration not stated), the growth was -22.3% (active).

As to `O=C1/C(=C/c2ccc(Cl)cc2)SC(=Nc2ccc(Cl)cc2)N1Cc1nc2ccccc2[nH]1`, the growth is 95.8% (inactive).
